Test results published in the supplement of paper PMC12669032.

Key:
Assay in all cases: growth AUC relative to DMSO control (median of replicates) (fraction); higher = more growth (less inhibition), active = hit call of the paper
Settings in all cases: 20 µM; 24 h;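 active = AUC reduced over 20% with Padj below 0.05 in at least 2 of 3 replicates; inactive = otherwise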
Akkermansia muciniphila = tested on: Akkermansia muciniphila
How it was run: (§1)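 Three biological replicates, each grown on a separate day, were combined as a median for every value. In each, a gut bacterial monoculture in mGAM started at OD600 0.05 and grew anaerobically at 37 °C with 20 µM compound (1% DMSO), with OD600 read hourly over 24 h. Area under the growth curve was normalised against the plate median of solvent-only wells, or against row and column medians on the industrial chemical plate, after the minimum OD was set to 0.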

Bacteroides caccae = tested on: Bacteroides caccae
How it was run: as §1

Bacteroides clarus = tested on: Bacteroides clarus
How it was run: as §1

Bacteroides dorei = tested on: Bacteroides dorei
How it was run: as §1

Bacteroides stercoris = tested on: Bacteroides stercoris
How it was run: as §1

[1] = tested on: Bacteroides thetaiotaomicron
How it was run: as §1

Bacteroides uniformis = tested on: Bacteroides uniformis
How it was run: as §1

[2] = tested on: Bifidobacterium longum subsp. longum
How it was run: as §1

Clostridium difficile = tested on: Clostridium difficile
How it was run: as §1

Collinsella aerofaciens = tested on: Collinsella aerofaciens
How it was run: as §1

Coprococcus comes = tested on: Coprococcus comes
How it was run: as §1

Escherichia coli ED1a = tested on: Escherichia coli ED1a
How it was run: as §1

Escherichia coli IAI1 = tested on: Escherichia coli IAI1
How it was run: as §1

Eubacterium rectale = tested on: Eubacterium rectale
How it was run: as §1

[3] = tested on: Fusobacterium nucleatum subsp. animalis
How it was run: as §1

Lactobacillus gasseri = tested on: Lactobacillus gasseri
How it was run: as §1

Lactobacillus paracasei = tested on: Lactobacillus paracasei
How it was run: as §1

Odoribacter splanchnicus = tested on: Odoribacter splanchnicus
How it was run: as §1

[4] = tested on: Parabacteroides distasonis
How it was run: as §1

Parabacteroides merdae = tested on: Parabacteroides merdae
How it was run: as §1

Measured: growth AUC

N#Cc1c(N)nc(NC2CC2)nc1N
inactive: Akkermansia muciniphila 0.971 | Bacteroides caccae 1.03 | Bacteroides clarus 0.972 | Bacteroides dorei 1.02 | Bacteroides stercoris 0.984 | [1] 1.01 | Bacteroides uniformis 0.987 | [2] 0.899 | Clostridium difficile 1.06 | Collinsella aerofaciens 1.05 | Coprococcus comes 1.01 | Escherichia coli ED1a 0.991 | Escherichia coli IAI1 0.992 | Eubacterium rectale 0.935 | [3] 0.994 | Lactobacillus gasseri 0.939 | Lactobacillus paracasei 0.972 | Odoribacter splanchnicus 1.01 | [4] 1.02 | Parabacteroides merdae 1

ClC(COCC(Cl)C(Cl)(Cl)Cl)C(Cl)(Cl)Cl (stereo not given)
inactive: Akkermansia muciniphila 0.875 | Bacteroides caccae 0.969 | Bacteroides clarus 0.942 | Bacteroides dorei 1.01 | Bacteroides stercoris 0.952 | [1] 0.91 | Bacteroides uniformis 0.918 | [2] 0.967 | Clostridium difficile 1.02 | Collinsella aerofaciens 1.05 | Coprococcus comes 0.976 | Escherichia coli ED1a 1.01 | Escherichia coli IAI1 0.983 | Eubacterium rectale 0.92 | [3] 0.992 | Lactobacillus gasseri 1.11 | Lactobacillus paracasei 1.08 | Odoribacter splanchnicus 0.971 | [4] 0.98 | Parabacteroides merdae 0.932

COC(=O)[C@@H](C)Oc1ccc(Oc2ncc(C(F)(F)F)cc2Cl)cc1
inactive: Akkermansia muciniphila 1.04 | Bacteroides caccae 0.831 | Bacteroides clarus 1.01 | Bacteroides dorei 0.984 | Bacteroides stercoris 1.16 | [1] 0.963 | Bacteroides uniformis 0.907 | [2] 0.976 | Clostridium difficile 1.05 | Collinsella aerofaciens 0.981 | Coprococcus comes 1.02 | Escherichia coli ED1a 1.02 | Escherichia coli IAI1 1.01 | Eubacterium rectale 1.05 | [3] 1.06 | Lactobacillus gasseri 0.889 | Lactobacillus paracasei 1.04 | Odoribacter splanchnicus 0.946 | [4] 0.913 | Parabacteroides merdae 1.01

Cn1cc(C(=O)Nc2ccc(F)cc2-c2ccc(Cl)c(Cl)c2)c(C(F)F)n1
inactive: Akkermansia muciniphila 0.929 | Bacteroides caccae 0.901 | Bacteroides clarus 0.849 | Bacteroides dorei 0.949 | Bacteroides stercoris 0.826 | [1] 0.872 | Bacteroides uniformis 0.911 | [2] 0.991 | Clostridium difficile 0.983 | Collinsella aerofaciens 0.991 | Coprococcus comes 0.921 | Escherichia coli ED1a 1.01 | Escherichia coli IAI1 0.997 | Eubacterium rectale 0.953 | [3] 0.944 | Lactobacillus gasseri 0.881 | Lactobacillus paracasei 0.968 | Odoribacter splanchnicus 0.865 | Parabacteroides merdae 0.892
active: [4] 0.741

CCc1cccc(CC)c1N(COC)C(=O)C(=O)O
inactive: Akkermansia muciniphila 0.957 | Bacteroides caccae 1.03 | Bacteroides clarus 0.971 | Bacteroides dorei 1.01 | Bacteroides stercoris 1.03 | [1] 1.03 | Bacteroides uniformis 1.02 | [2] 0.989 | Clostridium difficile 1.02 | Collinsella aerofaciens 1.03 | Coprococcus comes 0.981 | Escherichia coli ED1a 1.05 | Escherichia coli IAI1 0.999 | Eubacterium rectale 0.948 | [3] 1.04 | Lactobacillus gasseri 0.999 | Lactobacillus paracasei 1 | Odoribacter splanchnicus 1.01 | [4] 1.02 | Parabacteroides merdae 0.991

COC(=O)c1c(Cl)nn(C)c1S(=O)(=O)NC(=O)Nc1nc(OC)cc(OC)n1
inactive: Akkermansia muciniphila 0.984 | Bacteroides caccae 1.04 | Bacteroides clarus 1.07 | Bacteroides dorei 1.02 | Bacteroides stercoris 1 | [1] 0.991 | Bacteroides uniformis 1 | [2] 1.06 | Clostridium difficile 1 | Collinsella aerofaciens 1.02 | Coprococcus comes 1 | Escherichia coli ED1a 1.01 | Escherichia coli IAI1 1.01 | Eubacterium rectale 1 | [3] 1.09 | Lactobacillus gasseri 0.882 | Lactobacillus paracasei 1.03 | Odoribacter splanchnicus 0.999 | [4] 1.01 | Parabacteroides merdae 0.99

CN(C)C(N)=O
inactive: Akkermansia muciniphila 1.05 | Bacteroides caccae 0.949 | Bacteroides clarus 0.998 | Bacteroides dorei 0.982 | Bacteroides stercoris 1.05 | [1] 0.99 | Bacteroides uniformis 0.971 | [2] 0.973 | Clostridium difficile 1.03 | Collinsella aerofaciens 0.977 | Coprococcus comes 0.993 | Escherichia coli ED1a 1.01 | Escherichia coli IAI1 0.953 | Eubacterium rectale 0.967 | [3] 1.01 | Lactobacillus gasseri 0.983 | Lactobacillus paracasei 1.03 | Odoribacter splanchnicus 1.03 | [4] 0.968 | Parabacteroides merdae 1.01

COc1nc(C)nc(NC(=O)NS(=O)(=O)c2ccccc2OCCCl)n1
inactive: Akkermansia muciniphila 1.06 | Bacteroides caccae 1.09 | Bacteroides clarus 1.01 | Bacteroides dorei 1.02 | Bacteroides stercoris 1.02 | [1] 0.985 | Bacteroides uniformis 1.01 | [2] 1 | Clostridium difficile 0.998 | Collinsella aerofaciens 0.993 | Coprococcus comes 1.02 | Escherichia coli ED1a 0.948 | Escherichia coli IAI1 1 | Eubacterium rectale 0.987 | [3] 0.953 | Lactobacillus gasseri 0.933 | Lactobacillus paracasei 0.982 | Odoribacter splanchnicus 1 | [4] 0.98 | Parabacteroides merdae 0.97
